From the supplement of paper PMC10849652
Targets with a hit are over-represented here; the source holds about 8,800 in all. About 0.5% of all pairs of compound and target were hits. Unmarked numbers belong to inactive results.

What was measured:
Experiment in all cases: log2 fold change, soluble protein after heating vs DMSO (PISA); higher = thermal stabilisation; K562 lysate, 10 uM; active = over 0.2 and 3.5 SD of the protein, either way, in both replicates (recomputed)
[1] = compound: CCCS(=O)(=O)Nc1ccc(F)c(C(=O)c2c[nH]c3ncc(-c4ccc(Cl)cc4)cc23)c1F [vemurafenib]
Procedure, shortened: (§1)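 K562 pellets were dounce-homogenised in PBS pH 7.4 with 1 mM MgCl2, and the crude extract at 1 mg/mL protein was treated with 10 μM compound for 30 min. Aliquots were heated for 3 min across 48°C-58°C, pooled, and brought to 0.5% NP-40 at 4°C; soluble protein was the supernatant after 21,000xg for 90 min. Soluble protein was quantified by TMTpro 16plex LC-MS/MS with channel sums equalised, and reported as log2 fold change in thermal stability against DMSO controls, with values from duplicates.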

[2] = compound: CCCS(=O)(=O)Nc1ccc(F)c(C(=O)c2c[nH]c3ncc(Cl)cc23)c1F
Procedure, shortened: as §1

[3] = compound: CCN(CCCOc1ccc2c(Nc3cc(CC(=O)Nc4cccc(F)c4)[nH]n3)ncnc2c1)CCOP(=O)(O)O [barasertib]
Procedure, shortened: as §1

[4] = compound: CC[C@@H]1C(=O)N(C)c2cnc(Nc3ccc(C(=O)NC4CCN(C)CC4)cc3OC)nc2N1C1CCCC1
Procedure, shortened: as §1

[5] = compound: CC[C@@H]1C(=O)N(C)c2cnc(Nc3ccc(C(=O)N[C@H]4CC[C@H](N5CCN(CC6CC6)CC5)CC4)cc3OC)nc2N1C(C)C [volasertib]
Procedure, shortened: as §1

[6] = compound: CCn1c(C(=O)N(C2CC2)C2CC2)cc2c3c(ncn3C)c(Nc3cc(C)n(C)n3)nc21
Procedure, shortened: as §1

[7] = compound: CCn1cc(-c2ccnc3[nH]c(-c4cccc(CN(C)C)c4)cc23)c(-c2ccc(NC(=O)N(C)C)cc2)n1
Procedure, shortened: as §1

[8] = compound: CN1CCC(CNc2ccc3ncc(-c4cccc(OC(F)(F)F)c4)n3n2)CC1
Procedure, shortened: as §1

[9] = compound: CN1CCN(CCOc2cc(OC3CCOCC3)c3c(Nc4c(Cl)ccc5c4OCO5)ncnc3c2)CC1 [saracatinib]
Procedure, shortened: as §1

[10] = compound: CN1CCN(c2nc(C3=C(c4c[nH]c5ccccc45)C(=O)NC3=O)c3ccccc3n2)CC1 [sotrastaurin]
Procedure, shortened: as §1

UniProt Q96BS2, sequence (Q96BS2 whole entry, looked up): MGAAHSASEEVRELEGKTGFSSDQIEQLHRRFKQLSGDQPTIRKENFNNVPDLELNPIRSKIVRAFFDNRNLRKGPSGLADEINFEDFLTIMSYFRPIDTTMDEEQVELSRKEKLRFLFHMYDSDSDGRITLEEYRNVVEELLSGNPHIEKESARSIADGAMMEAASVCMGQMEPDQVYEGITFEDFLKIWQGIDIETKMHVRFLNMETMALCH
UniProt P11441, sequence (P11441 whole entry, looked up): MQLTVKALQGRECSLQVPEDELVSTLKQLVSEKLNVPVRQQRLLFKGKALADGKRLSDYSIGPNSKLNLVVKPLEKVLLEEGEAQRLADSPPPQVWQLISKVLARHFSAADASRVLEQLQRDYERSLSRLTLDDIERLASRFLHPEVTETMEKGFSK
UniProt P29144, sequence (P29144 whole entry, looked up): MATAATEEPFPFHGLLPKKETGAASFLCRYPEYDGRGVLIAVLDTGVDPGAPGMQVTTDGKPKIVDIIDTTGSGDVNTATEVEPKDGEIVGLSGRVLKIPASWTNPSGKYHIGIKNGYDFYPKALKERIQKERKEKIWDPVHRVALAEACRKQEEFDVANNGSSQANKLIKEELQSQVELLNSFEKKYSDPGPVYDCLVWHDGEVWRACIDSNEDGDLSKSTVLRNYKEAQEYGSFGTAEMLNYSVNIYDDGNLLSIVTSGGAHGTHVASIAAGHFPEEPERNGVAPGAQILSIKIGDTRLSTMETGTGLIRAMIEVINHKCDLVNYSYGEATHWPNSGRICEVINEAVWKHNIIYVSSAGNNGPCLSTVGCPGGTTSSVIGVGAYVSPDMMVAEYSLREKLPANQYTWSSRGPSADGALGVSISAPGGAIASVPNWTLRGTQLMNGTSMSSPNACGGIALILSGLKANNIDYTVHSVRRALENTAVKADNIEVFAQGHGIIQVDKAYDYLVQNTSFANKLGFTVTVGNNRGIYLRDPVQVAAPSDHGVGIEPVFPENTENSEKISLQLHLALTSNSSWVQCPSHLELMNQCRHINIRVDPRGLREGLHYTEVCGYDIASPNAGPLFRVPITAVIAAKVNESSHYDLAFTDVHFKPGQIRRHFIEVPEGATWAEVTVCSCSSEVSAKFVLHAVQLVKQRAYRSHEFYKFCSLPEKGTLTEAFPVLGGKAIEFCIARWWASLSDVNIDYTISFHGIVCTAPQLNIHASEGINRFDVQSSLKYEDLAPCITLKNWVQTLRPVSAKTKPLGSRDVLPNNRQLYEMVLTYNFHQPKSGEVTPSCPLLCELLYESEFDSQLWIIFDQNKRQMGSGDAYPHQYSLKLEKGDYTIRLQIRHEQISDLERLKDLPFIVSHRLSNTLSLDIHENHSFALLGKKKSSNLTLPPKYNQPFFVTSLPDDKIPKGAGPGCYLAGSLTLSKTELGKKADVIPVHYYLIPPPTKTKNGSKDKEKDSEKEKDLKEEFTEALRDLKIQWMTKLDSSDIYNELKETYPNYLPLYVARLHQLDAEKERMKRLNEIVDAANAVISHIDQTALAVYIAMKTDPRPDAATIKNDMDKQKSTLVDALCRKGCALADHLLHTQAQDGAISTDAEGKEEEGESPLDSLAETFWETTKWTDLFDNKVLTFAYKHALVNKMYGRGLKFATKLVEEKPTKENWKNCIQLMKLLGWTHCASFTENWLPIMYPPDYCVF
UniProt Q15813, sequence (Q15813 whole entry, looked up): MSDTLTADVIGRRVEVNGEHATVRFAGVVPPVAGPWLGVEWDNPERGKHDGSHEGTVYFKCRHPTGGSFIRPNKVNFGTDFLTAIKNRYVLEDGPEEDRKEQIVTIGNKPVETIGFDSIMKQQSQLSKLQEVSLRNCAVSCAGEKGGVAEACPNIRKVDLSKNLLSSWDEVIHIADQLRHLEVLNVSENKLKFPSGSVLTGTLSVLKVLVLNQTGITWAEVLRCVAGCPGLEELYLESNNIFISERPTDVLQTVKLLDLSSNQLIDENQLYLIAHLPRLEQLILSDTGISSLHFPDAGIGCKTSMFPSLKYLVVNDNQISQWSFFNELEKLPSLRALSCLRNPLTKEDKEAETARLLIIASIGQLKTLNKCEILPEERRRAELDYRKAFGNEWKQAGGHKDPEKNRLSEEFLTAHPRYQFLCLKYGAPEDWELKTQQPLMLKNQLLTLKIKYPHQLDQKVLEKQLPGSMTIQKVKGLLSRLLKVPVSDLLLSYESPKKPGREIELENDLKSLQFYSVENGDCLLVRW
UniProt Q9BUF5, sequence (Q9BUF5 whole entry, looked up): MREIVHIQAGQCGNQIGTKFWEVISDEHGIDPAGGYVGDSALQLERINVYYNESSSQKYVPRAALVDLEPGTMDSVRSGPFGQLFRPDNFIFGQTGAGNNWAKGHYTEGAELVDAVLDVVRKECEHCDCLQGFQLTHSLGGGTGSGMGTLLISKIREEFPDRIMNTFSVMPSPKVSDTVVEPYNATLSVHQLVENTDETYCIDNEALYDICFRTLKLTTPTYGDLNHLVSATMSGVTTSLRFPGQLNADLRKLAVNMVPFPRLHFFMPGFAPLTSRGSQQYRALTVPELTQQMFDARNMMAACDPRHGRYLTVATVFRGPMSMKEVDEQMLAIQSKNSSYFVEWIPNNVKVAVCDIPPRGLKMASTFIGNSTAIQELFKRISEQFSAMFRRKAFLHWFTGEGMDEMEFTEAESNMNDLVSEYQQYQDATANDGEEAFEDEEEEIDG
UniProt Q92547, sequence (Q92547 whole entry, looked up): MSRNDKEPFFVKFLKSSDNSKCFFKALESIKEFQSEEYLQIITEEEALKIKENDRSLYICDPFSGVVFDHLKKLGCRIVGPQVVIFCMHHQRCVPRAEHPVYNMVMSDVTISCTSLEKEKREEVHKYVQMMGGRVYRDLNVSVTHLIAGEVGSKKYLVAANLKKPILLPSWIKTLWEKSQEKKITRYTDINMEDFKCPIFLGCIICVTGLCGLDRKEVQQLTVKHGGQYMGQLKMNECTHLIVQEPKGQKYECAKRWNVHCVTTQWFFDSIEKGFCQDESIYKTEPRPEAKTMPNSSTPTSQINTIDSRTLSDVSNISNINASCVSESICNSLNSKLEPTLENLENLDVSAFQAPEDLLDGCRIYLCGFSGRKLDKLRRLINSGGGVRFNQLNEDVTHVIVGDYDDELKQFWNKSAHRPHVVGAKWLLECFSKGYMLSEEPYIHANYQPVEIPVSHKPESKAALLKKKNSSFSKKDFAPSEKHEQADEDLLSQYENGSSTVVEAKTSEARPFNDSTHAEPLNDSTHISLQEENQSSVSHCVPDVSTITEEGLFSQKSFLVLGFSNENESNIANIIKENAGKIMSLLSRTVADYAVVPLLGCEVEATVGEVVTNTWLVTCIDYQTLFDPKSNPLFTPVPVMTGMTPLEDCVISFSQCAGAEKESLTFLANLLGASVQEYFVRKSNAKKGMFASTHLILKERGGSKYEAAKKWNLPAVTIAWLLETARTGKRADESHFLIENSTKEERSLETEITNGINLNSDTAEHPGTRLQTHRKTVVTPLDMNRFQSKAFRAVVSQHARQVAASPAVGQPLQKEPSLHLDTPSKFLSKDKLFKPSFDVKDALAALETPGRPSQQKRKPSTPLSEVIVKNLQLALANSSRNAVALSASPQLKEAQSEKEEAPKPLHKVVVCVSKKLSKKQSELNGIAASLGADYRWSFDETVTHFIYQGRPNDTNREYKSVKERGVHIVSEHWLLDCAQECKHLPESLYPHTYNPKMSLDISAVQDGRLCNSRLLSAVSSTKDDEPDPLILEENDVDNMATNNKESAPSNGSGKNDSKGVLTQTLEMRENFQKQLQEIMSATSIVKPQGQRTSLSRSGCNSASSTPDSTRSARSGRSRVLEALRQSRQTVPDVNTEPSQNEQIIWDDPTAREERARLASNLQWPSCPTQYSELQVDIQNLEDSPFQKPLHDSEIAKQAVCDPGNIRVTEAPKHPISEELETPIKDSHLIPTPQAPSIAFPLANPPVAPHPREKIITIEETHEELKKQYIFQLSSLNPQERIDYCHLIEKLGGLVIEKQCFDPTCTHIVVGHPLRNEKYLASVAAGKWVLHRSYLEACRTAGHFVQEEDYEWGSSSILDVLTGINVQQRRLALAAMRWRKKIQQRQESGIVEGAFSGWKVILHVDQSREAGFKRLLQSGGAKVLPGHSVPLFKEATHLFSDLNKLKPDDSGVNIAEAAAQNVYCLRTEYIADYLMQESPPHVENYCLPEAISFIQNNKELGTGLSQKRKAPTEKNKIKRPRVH
UniProt P09493, sequence (P09493 whole entry, looked up): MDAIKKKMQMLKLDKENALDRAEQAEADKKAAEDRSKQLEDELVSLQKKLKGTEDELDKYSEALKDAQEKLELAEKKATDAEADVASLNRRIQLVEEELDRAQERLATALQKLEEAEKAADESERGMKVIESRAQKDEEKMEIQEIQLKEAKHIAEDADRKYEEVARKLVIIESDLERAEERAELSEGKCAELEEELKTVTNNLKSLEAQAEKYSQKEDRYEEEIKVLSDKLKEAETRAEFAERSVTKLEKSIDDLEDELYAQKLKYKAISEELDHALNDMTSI
UniProt Q9H7E2, sequence (Q9H7E2 whole entry, looked up): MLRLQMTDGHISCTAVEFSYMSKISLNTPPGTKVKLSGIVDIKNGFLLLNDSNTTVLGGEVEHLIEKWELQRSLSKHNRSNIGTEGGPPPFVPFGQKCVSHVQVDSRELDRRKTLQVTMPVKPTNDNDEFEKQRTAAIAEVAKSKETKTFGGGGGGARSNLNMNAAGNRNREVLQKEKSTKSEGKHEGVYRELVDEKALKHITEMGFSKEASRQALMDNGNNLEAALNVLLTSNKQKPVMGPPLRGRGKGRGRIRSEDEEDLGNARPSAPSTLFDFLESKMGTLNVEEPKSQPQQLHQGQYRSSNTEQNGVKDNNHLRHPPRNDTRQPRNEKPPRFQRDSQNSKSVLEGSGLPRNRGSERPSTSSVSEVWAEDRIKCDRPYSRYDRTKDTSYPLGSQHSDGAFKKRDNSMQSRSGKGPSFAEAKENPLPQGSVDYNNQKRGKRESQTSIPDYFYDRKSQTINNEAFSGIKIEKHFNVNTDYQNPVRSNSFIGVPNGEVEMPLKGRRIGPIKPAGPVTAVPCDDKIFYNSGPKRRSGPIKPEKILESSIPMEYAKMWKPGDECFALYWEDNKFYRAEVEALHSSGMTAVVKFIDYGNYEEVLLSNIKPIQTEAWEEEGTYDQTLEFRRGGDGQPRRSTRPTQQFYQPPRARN

Target	log2 fold change [1]	log2 fold change [2]	log2 fold change [3]	log2 fold change [4]	log2 fold change [5]	log2 fold change [6]	log2 fold change [7]	log2 fold change [8]	log2 fold change [9]	log2 fold change [10]
TOPBP1 (UniProt Q92547)	0.024	-0.08	0.018	0.012	-0.079	-0.029	0.305 (active)	-0.071	-0.003	0.02
TOE1 (UniProt Q96GM8)	0.052	0.018	-0.053	-0.051	-0.031	-0.042	-0.022	-0.005	-0.029	0.007
TPM1 isoform 4 (UniProt P09493)	-0.049	-0.012	-0.036	-0.018	0.033	0.013	0.106	-0.149	0.031	-0.012
TUBB (UniProt P07437)	0.018	0.003	-0.051	-0.02	-0.063	-0.017	-0.041	0.004	0.029	0.017
TPP2 (UniProt P29144)	-0.015	0.01	-0.024	-0.016	-0.023	0.009	0.025	-0.012	-0.016	-0.009
TMEM263 (UniProt Q8WUH6)	0.086	-0.024	0.19	0.133	0.023	0.097	-0.034	-0.242	0.109	-0.003
TUBGCP5 (UniProt Q96RT8)	-0.023	-0.351	-0.057	-0.204	0	0.004	-0.06	0.088	-0.075	0.033
UBL4A (UniProt P11441)	-0.032	-0.001	0.089	-0.081	-0.02	0.121	0.33 (active)	-0.094	0.028	0
UBXN2B (UniProt Q14CS0)	0.148	0.049	0.147	0.065	-0.066	-0.035	-0.142	0.074	-0.068	
TDRKH (UniProt Q9Y2W6)	0.07	0.055	0.031	-0.195	-0.052	-0.003	-0.095	0.058	-0.004	-0.039
TTC5 (UniProt Q8N0Z6)	0.016	0.017	-0.014	-0.03	-0.014	0.018	-0.111	0.054	0.005	0.007
TDRD3 isoform 3 (UniProt Q9H7E2)	0.012	-0.01	-0.043	0.041	-0.054	0.137	0.164	-0.078	-0.094	0.014
TMEM87B (UniProt Q96K49)	-0.004	0.047	0.091	0.018	0.005	-0.006	0.074	-0.032	-0.166	0.026
THOC5 (UniProt Q13769)	0.005	0.013	-0.023	-0.031	-0.008	0.008	0.02	-0.008	0.024	0.013
TFIP11 (UniProt Q9UBB9)	0.017	0.025	-0.09	-0.018	-0.059	0.048	-0.027	-0.037	0.018	0.027
TESC (UniProt Q96BS2)	0.045	0.029	0.291 (active)	0.047	0.036	-0.004	0.109	-0.023	0.063	0.012
TIMM44 (UniProt O43615)	-0.035	-0.017	0.07	-0.006	-0.034	0.022	-0.02	-0.065	0.012	-0.026
TCF3 (UniProt P15923)	-0.01	0.002	0.012	0.129	0.002	0.047	0.028	0.043	-0.158	0.002
TPX2 (UniProt Q9ULW0)	-0.006	-0.013	-0.036	0.093	0.012	-0.035	0.04	-0.007	0.03	-0.016
TRAPPC6A isoform 2 (UniProt O75865)	-0.144	0.027	-0.001	-0.288 (active)	-0.035	-0.072	-0.228	-0.096	0.001	-0.042
TMEM97 (UniProt Q5BJF2)	0.076	-0.027	0.037	0.028	0.099	-0.048	-0.327 (active)	0.173	0.002	-0.08
TRAPPC10 (UniProt P48553)	0.022	0.009	0.027	-0.063	-0.052	0.022	-0.061	0.071	0.016	-0.039
UCHL5 (UniProt Q5LJA9)	-0.021	-0.061	-0.01	-0.103	0.03	-0.108	0.019	0	0.023	0.007
TBCE (UniProt Q15813)	0.04	0.015	0.024	-0.065	-0.082	0.048	-0.044	-0.023	0.013	0.001
TOX4 (UniProt O94842)	-0.019	0.005	0.017	0.06	-0.027	-0.018	-0.235	0.147	0.041	0.005
TOR3A (UniProt Q9H497)	-0.001	-0.11	-0.031	-0.013	-0.05	-0.006	-0.123	0.057	0.014	0.03
TRIM33 (UniProt H0Y612)	0.012	0.007	0.087	0.018	0.012	0.093	-0.017	0.051	-0.078	0.006
TUBB6 (UniProt Q9BUF5)	0.007	0.002	-0.015	0.003	-0.068	-0.007	-0.019	0.014	0.032	-0.024
UBAP2L isoform 5 (UniProt Q14157)	-0.002	0.025	0.013	0.023	-0.006	0.013	0.028	-0.01	0.03	-0.002
